# Bioassay records (PubChem BioAssay)
# CCHF vOTU inh – CCHFV vOTU protease inhibitors, primary screen, biochemical, Pep-AMC substrate, fluorescence. AID 651958, 2012. 0.55% of 370,000 active. Crimean-Congo hemorrhagic fever virus L polyprotein viral ovarian tumor (vOTU) protease …. inhibition, % at 11.5 µM; in the data active = inhibition above about 30%; note: 0% = vehicle wells with enzyme and 100% = no enzyme wells
# BH1578 lux ind – inducers of Vibrio cholerae quorum light production without autoinducers, primary screen, BH1578 luxS cqsA deficient, single point; activation, % at 18.7 µM; V. cholerae BH1578 lux reporter, luminescence, 6 h; 0.16% of 350,000 active; in the data active = activation mostly above about 9.7%, no sharp cut-off
# MazF activator – activators of E. coli MazEF toxin-antitoxin RNase, primary screen, biochemical, fluorescence, uHTS; Endoribonuclease toxin MazF (Escherichia coli (strain K12)), P0AE70; FAM/BHQ RNA-DNA oligo cleavage fluorescence, 5 h; activation, % at 20 µM; 0.32% of 350,000 active; AID 504720, 2011; in the data active = activation above about 50%
# Target sequence (P0AE70 whole entry, looked up): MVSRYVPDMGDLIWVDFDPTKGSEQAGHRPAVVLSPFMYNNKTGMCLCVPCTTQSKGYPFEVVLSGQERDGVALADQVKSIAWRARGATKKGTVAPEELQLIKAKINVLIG
# VHR inh abs – VHR1 phosphatase inhibitors, primary screen, biochemical, absorbance, uHTS; recombinant VHR phosphatase, pNPP absorbance; inhibition, % at 13.3 µM; 0.52% of 290,000 active; in the data active = inhibition above about 50%
# Target sequence (P51452 whole entry, looked up): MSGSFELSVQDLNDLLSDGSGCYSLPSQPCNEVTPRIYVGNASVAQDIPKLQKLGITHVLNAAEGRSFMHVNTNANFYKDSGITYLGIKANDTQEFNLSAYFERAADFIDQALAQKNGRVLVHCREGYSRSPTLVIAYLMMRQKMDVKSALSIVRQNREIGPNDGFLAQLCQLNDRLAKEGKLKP
# Y pestis TopoI – Yersinia pestis topoisomerase I inhibitors, primary screen, biochemical, cleavage product accumulation, plate reader, single point; DNA topoisomerase I (Yersinia pestis CO92); Y. pestis Topo-I cleavage product accumulation; activity, % at 10 µM; 0.064% of 360,000 active; in the data active = activity above about 50%, passing the limit was not always enough
# PrPC surface inh – inhibitors of human cell surface prion protein PrPC, primary screen, cell-based, TR-FRET. Major prion protein (Homo sapiens), P04156. TR-FRET read-out. inhibition, % at 13.8 µM. 0.43% of 370,000 active. AID 720596, 2013; in the data active = inhibition above about 24%; note: 0% = median of the test wells and 100% = reference compound wells
# Starred values were filed as active, the others as inactive; i = inactive; · = no result shown; + = active, no number. This is a sample that favours compounds with a hit; in the whole collection about 1.8% have one here.
SMILES,CCHF vOTU inh,BH1578 lux ind,MazF activator,VHR inh abs,Y pestis TopoI,PrPC surface inh
Cc1ccc(C(=O)NNC(=O)c2ccoc2C)s1,1,-1,2,·,2,-1
CCCn1c(N)c(C(=O)CSc2nc3ccccc3s2)c(=O)[nH]c1=O,-13,i,4,19,5,4
O=C(Nc1ccc(N2CCN(C(=O)c3ccco3)CC2)cc1)c1ccc(Br)cc1,1,0,-24,15,0,-7
CCOc1cccc(OCC)c2c(C)[n+](CC3CCCO3)c(C)c1-2 (centres undefined),·,i,-37,52*,-6,·
Cc1ccc(CSC2=Nc3ccccc3C3=NC(=O)CN23)cc1,2,i,-6,14,157*,4
O=C(COC(=O)c1cc(Cl)cc(Cl)c1)NCc1ccco1,-10,-2,-2,·,13,5
CCOc1ccc(Nc2nc3c(c(=O)[nH]2)CCC3)cc1,18,13,-2,26,5,1
CCCCNC(=O)C1(C(=O)C2CC2)CC(c2ccccc2C(F)(F)F)=NO1 (centres undefined),0,·,·,·,·,-1
CCc1ccc(-c2cc(C(=O)N/N=C/c3ccccn3)[nH]n2)cc1,18,-1,21,-4,17,2
CCCCCCCCCn1c2c(c(=N)c3c1CCC3)CCCC2,·,0,-20,-3,20,·
N#C/C(=C\c1ccco1)C(=O)NCC1CCCO1 (centres undefined),36*,0,11,-10,-3,6
CC1CN(C2CCCCC2)C(=S)NC1=O (centres undefined),10,39*,11,·,-5,-7
N#C/C(=C\c1ccc(-c2ccc(F)cc2)o1)C(=O)Nc1nc(-c2cccs2)cs1,2,0,128*,-9,-13,1
CC(=O)OC12CCCN(C1)/C(=C/c1ccccc1)C2 (centres undefined),0,·,·,·,·,-5
NC(=O)c1c(NC(=O)c2c(F)cccc2F)sc2c1CCN(Cc1ccccc1)C2,7,-1,2,21,5,-10
CC(C)OC(=O)c1c2c(n3ccccc13)C(=O)c1ccccc1C2=O,-12,i,175*,5,8,-6
N#C/C(=C/c1ccc(-c2ccc(S(N)(=O)=O)cc2)o1)C(=O)Nc1ccccc1,-3,i,101*,-12,7,0
O=C(c1cc(Br)c(Br)s1)N1CCN(C/C=C/c2ccccc2)CC1,15,6,-6,28,58*,2
Cc1nn(C)c(C)c1/C=C(/C(=O)C(C)(C)C)n1cncn1,-9,0,-6,21,-1,14
CC(=O)c1ccccc1N(C(=O)c1ccco1)C(C(=O)NC1CCCC1)c1ccc(C)cc1 (centres undefined),8,0,4,51*,16,7
CCCCN1C(=O)/C(=C2/Sc3ccc(OC)cc3N2CC)SC1=S,·,-1,71*,22,-15,·
O=C(N/N=C/C=C/c1ccccc1)c1cccc(Br)c1,11,-1,53*,39,9,-5
CCC(C)(C)NC(=O)C(c1ccc(OC)cc1)N(CCOC)C(=O)CCC(=O)Nc1nccs1 (centres undefined),-5,0,0,1,14,-2
CCN1CCc2c(sc(NC(=O)c3ccc(C(=O)c4ccccc4)cc3)c2C(N)=O)C1,13,1,274*,34,-8,-30
CCOC(=O)CNC(=O)c1cc(-c2ccccn2)nc2c(C)c(Cl)ccc12,-19,i,-9,53*,19,-9
COc1ccc(S[C@]2(C(=O)N3CCN(C(C)=O)CC3)CC(=O)N(C(=O)C3CC3)[C@@H]2c2ccc(OC)cc2)cc1,-3,·,·,·,·,-1
O=C(Cn1ccccc1=S)c1ccc(Cl)c(Cl)c1,-9,-1,-15,·,-1,-3
COc1ccc2cc3c(N)c(C(=O)NCc4ccco4)sc3nc2c1,8,i,67*,-9,-20,-16
